# This is one part of a sample in which hits are shown more often than they occur.
# AmpC inh detg: qHTS Inhibitors of AmpC Beta-Lactamase (assay with detergent). AmpC hydrolysis of nitrocefin, absorbance 480 nm, 0.01% Triton. 370,000 tested, 0.041% active. Potency, µM (titrated, usually from 114 µM), hits mostly inhibitors. AID 485294, 2010; further: nearly all actives have a fitted effect of over 25% in size
# Target sequence (P00811 whole entry, looked up): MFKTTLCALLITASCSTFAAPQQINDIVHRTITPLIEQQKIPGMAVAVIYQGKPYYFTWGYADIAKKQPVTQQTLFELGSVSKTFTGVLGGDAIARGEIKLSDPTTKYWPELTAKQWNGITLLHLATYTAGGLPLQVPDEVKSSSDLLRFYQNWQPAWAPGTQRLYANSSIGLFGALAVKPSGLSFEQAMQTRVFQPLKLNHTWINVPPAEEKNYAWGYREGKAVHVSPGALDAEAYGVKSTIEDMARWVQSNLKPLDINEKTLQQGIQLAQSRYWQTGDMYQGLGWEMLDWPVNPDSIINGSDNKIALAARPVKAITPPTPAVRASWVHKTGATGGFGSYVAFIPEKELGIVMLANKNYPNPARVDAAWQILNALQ
#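 AmpC (5.3 nM in the dispensed reagent) in 20 mM phosphate pH 7.0 with 0.01% (detergent screen) or 0.0001% Triton X-100 was preincubated with compounds for 15 min at room temperature. Nitrocefin was then added from an 800 uM solution, and hydrolysis was followed at 480 nm.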
# Shiga inhibitor: A qHTS for Small Molecule Inhibitors of Shiga Toxin. Vero cells, Shiga toxin protein synthesis inhibition reporter. inhibition, % at 38.7 µM. 290,000 tested, 9.2% active. AID 2315, 2010; in the data active means inhibition mostly above about 28%, no sharp cut-off; inactive means mostly below about 43%
# NS1 inh: qHTS Assay for Inhibitors of Influenza NS1 Protein Function. Potency, µM (top dose mostly 46.1 µM). 270,000 tested, 0.4% active; calls by dose curve; further: actives are rising curves; nearly all actives have a fitted effect of over 50% in size
#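 In this qHTS, NS1 from influenza A is expressed in budding yeast, where it slows growth. Cells are switched from glucose to 2% galactose medium (pH 6.0, -URA), treated with compound, and growth recovery is read at OD600.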
# CHX counter: Cycloheximide Counterscreen for Small Molecule Inhibitors of Shiga Toxin; cell reporter, cycloheximide protein synthesis inhibition counterscreen; max response, %; 300,000 tested, 12% active; AID 2314, 2010; in the data active means max response mostly above about 13%, no sharp cut-off; inactive means mostly below about 14%; further: read at 38.3 µM for the half of the compounds with a filed dose
# AmpC inh no detg: qHTS Inhibitors of AmpC Beta-Lactamase (assay without detergent); P00811; AmpC nitrocefin hydrolysis, absorbance 480 nm, 0.0001% Triton; Potency, µM (titrated, usually from 57.1 µM), most hits filed as inhibitors; 330,000 tested, 0.52% active; further: nearly all actives have a fitted effect of over 20% in size
#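 AmpC (5.3 nM in the dispensed reagent) in 20 mM phosphate pH 7.0 with 0.01% (detergent screen) or 0.0001% Triton X-100 was preincubated with compounds for 15 min at room temperature. Nitrocefin was then added from an 800 uM solution, and hydrolysis was followed at 480 nm.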
# Numbers stand for hits; – = inactive; ? = inconclusive; · = not tested or not shown; ! = a repeat was not active; [ ] = another dose, or the depositor's remark. Unless noted, the call rests on the fitted dose curve; in most records, active means well fitted curve in the direction sought with a large enough effect; inconclusive means small, poorly fitted or top-dose-only effect, or another doubt; inactive means no such curve, though single readings can be large; an effect the other way counts as inactive or inconclusive.
SMILES,AmpC inh detg,Shiga inhibitor,NS1 inh,CHX counter,AmpC inh no detg
CC(C)(C)c1ccc(S(=O)(=O)N2CCC(Oc3ccc(-n4cnnn4)cc3)CC2)cc1,–,·,·,·,·
CCOC(=O)c1ccc(NC(=O)[C@@H](NC(N)=O)C(C)C)cc1,–,–,–,–,–
O=C1/C(=C/c2cccs2)SC(=S)N1CC(=O)N1CCCCC1CCO (stereo not drawn),–,–,–,14.8,–
O=C(Nc1nc2cc3c(cc2s1)OCCO3)c1ccc(N2C(=O)CCC2=O)cc1,–,50,–,31,–
CCc1nnc(NC(=O)c2cc(Cl)ccn2)s1,–,77,–,41,–
Cc1ccc(CNS(=O)(=O)c2cc(Br)cc3c2N(C(=O)C2CC2)CC3)cc1,–,·,·,·,·
CCOC(=O)c1cc(NC(=O)Nc2nc3ccccc3s2)c(C)nc1C,?,–,–,–,–
Nc1c(C(=O)CSc2nccn2-c2cccc(F)c2)c(=O)[nH]c(=O)n1C1CC1,?,·,·,·,–
O=C(N/N=C/c1ccc(O)cc1)Nc1cccc2nsnc12,–,94,–,40,–
Cc1cc(-n2nc3ccccc3n2)c(O)c([N+](=O)[O-])c1,–,–,–,–,–
CCn1c(CCc2ccccc2)nc2ccccc21,–,–,–,32,–
COc1ccc(NC(=S)Nc2ccc(N)c([N+](=O)[O-])c2)cc1,–,–,–,21.1,–
O=[N+]([O-])c1ccc2oc(C3CCCCC3)nc2c1,–,76,–,29,–
COc1ccc(Nc2nc(N)nc(CCl)n2)cc1,–,77.6,–,66.8,–
O=C(Nc1ccccc1C(F)(F)F)c1cccnc1,–,–,–,–,–
Cc1ccc(C(=O)CSc2n[nH]c(C)n2)cc1,?,86,–,30,–
Cc1cc(C)nc(SCc2ccc(Cl)cc2)n1,–,–,–,–,–
O=C(O)C1=C/C(=C(/c2ccccc2)c2cc(C(=O)O)c(O)c3ccccc23)c2ccccc2C1=O,·,·,–,·,·
COC1[C@@H](OC)C[C@H](C)[C@@H](OC)C2=CC(=O)C=C(NC(=O)/C(C)=C/C=C\[C@H](OC)[C@@H](OC(N)=O)/C(C)=C/[C@@H]1C)C2=O (stereo partly drawn),·,–,·,–,·
Cc1cc(Cl)c2oc(C(=O)N3CCN(c4cccc(C)n4)CC3)c(C)c2c1,–,·,–,47,–
Nc1sc(-c2ccccc2)cc1C(=O)N/N=C/c1ccc(Cl)cc1,–,34,–,–,–
O=C(NCc1cccs1)c1ccc([N+](=O)[O-])cc1Cl,–,–,–,11.0,–
COc1ccc(C(=O)CC(=O)C(=O)Nc2ccc(C)c(Cl)c2)cc1,–,–,–,23,–
COc1ccc(C(=O)Cc2ccc(F)cc2)c(OC)c1,–,80,–,64,–
O=C(Cc1ccsc1)Nc1ccc(S(=O)(=O)C(F)F)cc1,–,49,·,23,–
SMILES,AmpC inh detg,Shiga inhibitor,NS1 inh,CHX counter,AmpC inh no detg
N#C/C(=C1/CCCCCN1)c1nc2ccccc2[nH]1,–,43.5,–,122.5,–
CCCCN(C)C(=O)c1cc2c(s1)-c1ccccc1S(=O)(=O)C2,–,–,–,21,–
COc1ccccc1-c1noc(-c2ccncc2)n1,–,64,–,27,–
O=C(O)CCCc1ccc2ccc3ccccc3c2c1,·,·,–,·,·
Cn1c(CN2CCCCC2)nc2cc([N+](=O)[O-])ccc21,–,–,·,–,–
N/C(=N\OC(=O)Oc1ccccc1)c1cccc([N+](=O)[O-])c1,–,–,–,–,–
Cc1ccc(NC(=O)CSc2nnc3n2CCCCC3)cc1,–,–,–,–,–
O=C(Nc1ccccc1Cl)Nc1ccccc1Cl,–,–,–,21.1,–
Cc1cc(C)cc(NC(=O)N2CCN3CCCCC3C2)c1 (stereo not drawn),–,·,·,·,·
O=C(Cc1ccc(Cl)cc1)N/N=C/c1cccs1,–,–,–,–,–
CC(C)C(O)(C#CCN1CCCCCC1)c1ccccc1 (stereo not drawn),–,–,–,14,–
Cc1cc(C)c2c(=O)cc(C(=O)Nc3ccc(S(=O)(=O)N(C)Cc4ccccc4)cc3)oc2c1,–,·,·,·,·
O=C(Nc1ccc(Br)cc1Cl)c1ccc(OCC2CCCO2)cc1 (stereo not drawn),·,·,·,·,–
C#CCn1cc(/C=N/NC(=O)c2cc3ccccc3o2)c2ccccc21,?,–,–,–,28µM
COC(=O)CCC(=O)c1oc2ccccc2c1NC(=O)CCCN1C(=O)c2ccccc2C1=O,–,–,–,–,–
CCOc1ccc2ccccc2c1C(=O)N[C@@H]1C(=O)N2[C@@H]1SC(C)(C)[C@@H]2C(=O)O,5.01µM,–,–,–,5.62µM!
CC(C)SCCCCOc1ccc2ccccc2c1,–,–,?,39.0,–
COc1cc(OC)c(-c2nc3ccccc3s2)cc1OC,–,33,–,24,–
CN(c1cccc(Cl)c1)S(=O)(=O)c1cccc(C(=O)Nc2nc3ccccc3[nH]2)c1,–,–,–,24,–
Cc1ccccc1-c1nnn(Cc2ccc(F)cc2Cl)n1,–,24,–,–,–
Cc1ccc(Nc2nnc(SC/C(O)=C(\C#N)c3nc4ccccc4[nH]3)s2)c(C)c1,–,–,–,–,–
Cc1ccc(S(=O)(=O)N2CCc3cc4c(cc3C2C)OCCCO4)cc1 (stereo not drawn),–,–,–,–,–
O=C(CCl)Nc1cn(-c2ccccc2)nc1-c1ccc(F)cc1,–,–,·,24,–
O=C(CSc1n[nH]c(-c2ccccc2)n1)c1ccccc1,–,71.4,–,51.8,–
CC1Cc2ccccc2N1Cc1cc(=O)c(OCC(=O)Nc2ccccc2)co1 (stereo not drawn),–,·,·,·,35.5µM
SMILES,AmpC inh detg,Shiga inhibitor,NS1 inh,CHX counter,AmpC inh no detg
CN(C(=O)COC(=O)c1nc(Cl)ccc1Cl)c1ccccc1,–,–,–,–,–
CSc1nc(-c2ccccc2)nn1C(=O)c1ccc(Cl)cc1,–,–,–,17.5,–
C/C(CC(=O)NC1CCCC1)=N\NC(=O)Cc1cccs1,–,–,–,15,–
Cc1cccc(NC(=O)CCNS(=O)(=O)c2cc(Br)cnc2N)c1C,–,–,–,–,–
CCNc1nc(NCC)n2c(SCC(=O)Nc3ccccc3C(F)(F)F)nnc2n1,–,·,·,·,–
COc1ccccc1C1C=C(c2ccc(Cl)cc2)Nc2nc(N3C(=O)CCC3=O)nn21 (stereo not drawn),–,–,–,–,–
O=C(N/N=C/c1ccc2c(c1)OCO2)c1cc2ccccc2o1,–,–,–,12,–
O=C(c1ccc(Cl)c(S(=O)(=O)N2CCOCC2)c1)N1CCN(c2ccccc2)CC1,–,–,–,–,–
COc1ccc(OC)c2sc(NC(=O)c3ccc(Br)s3)nc12,?,–,–,–,–
CCOC(=O)c1c(C)[nH]c(C)c1S(=O)(=O)NCC(=O)NCc1ccc(C)cc1,–,·,·,·,·
COc1ccc(N2CCN(C(=O)C3Cc4ccccc4CN3C(=O)c3ccco3)CC2)cc1 (stereo not drawn),–,·,·,·,–
